In PubChem BioAssay AID624304 (Sanford-Burnham Center for Chemical Genomics, 2012):
The whole screen tested about 360,000 compounds, of which about 1,800 (0.5%) were called active. The sample holds actives, similar compounds and a random draw of the others, so the mix is not that of the screen. A number with no mark means an inactive call.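 The calls were made as follows: active = interference check ratio from 0.5 to 1.5 plus GFP to RFP signal ratio inhibition reaching or exceeding a fixed threshold (cut at about 30% in these data, passing the limit was not always enough); inactive = the rest.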

Assay: gst-4 reporter inhibition in live C. elegans – whole organism, uHTS, GFP/RFP fluorescence ratio, strain VP596, SKN-1 inhibitor project, primary screen (AID 624304)
Conditions: C. elegans VP596 Pgst-4::GFP/RFP ratio, acrylamide-induced, 24 h; at 21.8 µM; hits give high values

SMILES	inhibition
O=C(NCCCn1ccnc1)c1cc(-c2ccccc2)on1	8.95%
Clc1ccc(-c2cc(-c3ccccn3)on2)c(Cl)c1	65.8% (active)
CCn1nccc1C(=O)Nc1ccc(Cl)c(Cl)c1	44.5% (active)
CCOc1ccc(C(CC(=O)O)NC(=O)COc2ccccc2)cc1 (stereo not drawn)	0.0857%
Clc1ccc(Nc2ccc3ccccc3n2)cc1	47.2% (active)
C=CCCC(=O)N1C[C@H]2CON(C)[C@H]2C[C@H]1c1cccc(Nc2ccccc2)c1	3.69%
Cn1c(=NC(=O)C2CC2)sc2cc(F)cc(F)c21	38% (active)
Cc1nonc1C1CCCN1Cc1nc(-c2ccc(F)cc2F)oc1C (stereo not drawn)	10%
COCCN(C(=O)COC(=O)Cc1cccc(OC)c1)c1c(N)n(Cc2ccccc2)c(=O)[nH]c1=O	5.12%
C=CCn1c(CC(=O)Nc2cccc(OC)c2)nnc1SCC(=O)NC1CCCCC1	37.9% (active)
CCOC(=O)C1=C(C)NC2=C(C(=O)CC(C)(C)C2)C1c1ccsc1 (stereo not drawn)	1.51%
CCC(Oc1ccccc1)C(=O)OCC(=O)Nc1c(C)nn(-c2ccccc2)c1C (stereo not drawn)	15.9%
COCCn1c(=NC(=O)c2ccccc2[N+](=O)[O-])sc2cc(S(C)(=O)=O)ccc21	0.193%
COc1ccccc1-c1cc(NC(C)=O)c2ncc(-c3ccc(F)cc3)n2c1	18.1%
N#Cc1nc(-c2cccc3ccccc23)oc1N	16.8%
COc1cccc(CNC(=O)COc2cc(O)c3c(c2)OC(C)(C)CC3=O)c1	8.05%
Cn1nnc2cc(C(=O)NCCC3=CCCCC3)ccc21	35.4% (active)
CC(Sc1nncn1C)C(=O)NCCC1=CCCCC1 (stereo not drawn)	-8.96%
CC(=O)N(CN1C(=O)C2C3C=CC(C3)C2C1=O)c1cccc(Cl)c1 (stereo not drawn)	16.7%
CCCCSc1[nH]c(=O)c(C(=O)OCC)cc1C#N	48.3% (active)
CCCc1ccc(S(=O)(=O)N2CCN(C(=O)c3cc(C)on3)CC2)cc1	12.9%
O=C(Nc1cc(F)ccc1F)c1ccc2c(=O)n3c(nc2c1)CCC3	-4.08%
NC(=O)C1CCN(C(=O)c2ccc(C(F)(F)F)cc2)CC1	1.88%
CC1CN(S(=O)(=O)c2ccc(C(=O)NN3CCN(C)CC3)cc2)CC(C)O1 (stereo not drawn)	-5.41%

SMILES	inhibition
COc1cc(C(=O)Nc2nccs2)cc(OC)c1OC	41.9% (active)
O=C(Nc1ccc(Cl)cn1)c1ccccc1-c1ccccc1	19.1%
CC(C)C1CCN(C(=O)C2CCC(=O)N(C3CCCCCC3)C2)CC1 (stereo not drawn)	-2.6%
OCc1nc(CO)n(Cc2ccccc2)n1	-5.44%
CCOc1ccc(NC(=O)N(CCC(C)C)C(C)c2ccco2)cc1 (stereo not drawn)	-11.7%
COCCn1cnc2c1c(=O)n(Cc1ccc(Br)cc1)c(=O)n2Cc1ccccc1	21.1%
Cc1ccc(-c2noc(-c3ccccc3C(=O)NCC3CCCO3)n2)cc1 (stereo not drawn)	-3.76%
COCCNC(=O)CN(C(=O)CCC(=O)Nc1cc(C)on1)c1ccc(C)cc1C	-14.7%
O=C(NCc1ccco1)C1(c2ccc(Cl)cc2)CCCC1	-1.05%
COc1ccc(/C=C/C2=CC(C)(C)NC(=S)N2)c(OC)c1	-2.28%
CN1OC[C@@H]2CN(C(=O)c3ccc(-c4ccccc4)cc3)[C@H](c3ccc(-c4cccc(F)c4)cc3)C[C@@H]21	-1.35%
Oc1cccc2cc(-c3ccncc3)cnc12	-1.84%
C[C@H]1NS(=O)(=O)c2cc(Cl)ccc2O[C@@H]1c1ccccc1	12.8%
Cc1c(C=O)c2ccccc2n1CC(=O)O	-4.35%
O=[N+]([O-])c1ccc2oc(-c3cccc(O)c3)nc2c1	17%
Cc1ccc(C)c(S(=O)(=O)N2CC(=O)Nc3ccccc32)c1	-15.3%
CCC1CCCCN1C(=O)CSc1nc2c(c(=O)n(C)c(=O)n2C)n1C (stereo not drawn)	10.5%
Cc1cccc(N2CCN(c3ccc(C(N)=O)cc3[N+](=O)[O-])CC2)c1C	6.19%
O=C1/C(=C/c2cccs2)CCc2ccccc21	41.9% (active)
COc1ccccc1C(=O)N(C1=NC(C)CS1)c1ccc(Cl)cc1 (stereo not drawn)	-17.9%
COc1ccc(C(=O)NCc2ccc(C)cc2)cc1S(=O)(=O)N1CCCC1	0.996%
COc1ncnc2c1N=C1CC(C)(C)CC(N)=C1S2	46.6% (active)
C=CCC1(C#N)C(=S)NC(C)=C(C(=O)OCC)C1c1ccccc1 (stereo not drawn)	20.2%
CN1c2ccc(C=O)c3c(C=O)ccc(c23)N(C)C1(C)C	39.8% (active)

SMILES	inhibition
CN(C(=O)c1ccccc1)c1nccnc1C#N	-2.1%
COC(=O)c1[nH]c2ccc(Br)cc2c1NC(=O)Oc1ccccc1	6.84%
O=C(NC1CCCCCCC1)c1cccs1	22.3%
CCOC(=O)c1ccc(NC(=O)c2nc[nH]c2C(=O)N[C@@H](CCCCNC(=O)OC(C)(C)C)C(=O)OC(C)(C)C)cc1	-1.6%
O=C(NCCc1ccccc1)C1CCC(Cn2c(=O)c3ccccc3n(Cc3cccnc3)c2=O)CC1 (stereo not drawn)	2.01%
O=C(NCCc1cccc(F)c1)C1CCCN(c2nc3ccccc3s2)C1 (stereo not drawn)	10.3%
Cc1oc(-c2ccccc2F)nc1CS(=O)CC(=O)NCCN1CCCCC1C (stereo not drawn)	5.11%
COc1ccccc1C1=CC(=O)C[C@H](c2ccc(F)cc2)C1	8.41%
CCOC(=O)/C=C/CN(C(=O)OC(C)(C)C)S(=O)(=O)N1CC=CC1	35.2% (active)
CC1(C)Cc2ccccc2-c2nnc(-c3cccc(O)c3)n21	27.7%
CCn1nccc1C(=O)Nc1ccc(S(=O)(=O)NC23CC4CC(CC(C4)C2)C3)cc1	5.56%
CCCCN1C(=S)NC[C@@H]1C(C)CC (stereo partly drawn)	-0.152%
FC(F)(F)c1ccc(-c2cccc3c2C2CC3CCN2Cc2ccccc2)cc1 (stereo not drawn)	7.81%
COc1ccc(-c2csc(Nc3ccccn3)n2)cc1	40% (active)
CCOc1ccc(-c2nnc(-c3ccco3)o2)cc1	58.1% (active)
COc1cccc(CNC(=O)C2CCCN(c3ncnc4c3nc3n4CCCCC3)C2)c1 (stereo not drawn)	15.4%
CCOC(=O)C1CCCN(C(=O)COc2ccc(N(C)S(=O)(=O)c3ccc(C)cc3)cc2)C1 (stereo not drawn)	-2.11%
Cc1cccc(NS(=O)(=O)c2ccc(C(=O)NCC(C)(C)N3CCOCC3)cc2)c1C	-5.62%
O=C(Nc1nn(Cc2ccccc2F)cc1Br)c1cccs1	6.46%
Cc1cc2c(=O)n(CC(=O)NCC(=O)Nc3ccc(C(C)C)cc3)cnc2s1	-0.0427%
CNc1cc(-c2c(OC)cccc2OC)ncn1	4.47%
O=C(CCCN1C(=O)/C(=C/c2cccs2)SC1=S)Nc1ccc(O)cc1	38.3% (active)
CN1CCN(c2ccccc2NC(=O)COc2ccc(C3CCCCC3)cc2)CC1	-4.71%
Cc1nc2ccccn2c1C(=O)NN=C1CCN(C)CC1	8.18%

SMILES	inhibition
Cc1cccc(-c2nc3c(c(SCC(=O)N4CCOCC4)n2)CCCC3)c1	37.9% (active)
CC(=O)c1ccc(N2CCN(C(=O)CCNC(=O)Cn3ccc4ccccc4c3=O)CC2)cc1	-6.32%
CCC(=O)Nc1ccc(S(=O)(=O)Nc2c(NC)c3ccccc3oc2=O)cc1	9.74%
Cc1nn(CC#N)c(=O)n1N(C)c1ncc(C(F)(F)F)cc1Cl	-3.68%
c1ccc2c(c1)CCc1snnc1-2	11%
CCCN(CCC)c1ccc(C(O)c2nnc(-c3ccccc3)o2)cc1 (stereo not drawn)	5.96%
CCCCCCCC(=O)OC(CN1CCCCCC1)CN1CCCC1=O (stereo not drawn)	0.0276%
Cc1c(C(=O)NCCN2C(=O)S/C(=C\c3cccs3)C2=O)cccc1[N+](=O)[O-]	9.81%
CCOc1cc2[nH]c(=O)n(CCC(=O)NCc3ccc(OC)cc3)c(=O)c2cc1OCC	-1.79%
N#C/C(=C/c1ccc(Cl)cc1)NC(=O)c1ccccc1	-13.8%
C=C(C)Cn1c(N2CCN(CC)CC2)nc2c1c(=O)[nH]c(=O)n2C	16.3%
COc1ccc(C(O)c2nc(-c3ccc(OC)nc3)cs2)cc1 (stereo not drawn)	-3.44%
O=C(Nc1ccc2c(c1)CCC2)c1ccc(Br)s1	9.29%
COc1cccc(CNc2nc(NCc3cccs3)nc3ccsc23)c1	6.96%
O=C(NC(c1ccc(-c2ccccc2)cc1)c1cnccn1)C1CCN(CCOc2ccc(Cl)cc2Cl)CC1 (stereo not drawn)	39.3% (active)
Cc1c(C(=O)NCC(c2ccco2)N2CCCC2)oc2ccc(Cl)cc12 (stereo not drawn)	3.49%
COc1cccc(NC(=O)CSc2nnc(C3CCCCC3)n2N)c1	-8.2%
NS(=O)(=O)c1cccc(NC(=O)COC(=O)/C=C/c2ccco2)c1	0.905%
O=C(CSc1c2c(nc3ccc(Cl)cc13)CCCC2)NCc1ccco1	82.7% (active)
Fc1ccc(N2N=C(c3cccs3)CC2c2ccco2)c(F)c1 (stereo not drawn)	12.6%
CCCCn1ccnc1C(=O)c1cccc(S(=O)(=O)N2c3ccccc3CC2C)c1 (stereo not drawn)	41.7% (active)
